A549 viability – counter-screen for Nrf2 inhibitors: cytotoxicity in A549 cells; A549 ARE-Fluc cells, CellTiter-Fluor viability, 18-24 h; Potency, µM (highest dose often 46 µM), without a hit: top-dose activity change, negative = cytotoxicity, usual class: inhibitors; 390,000 compounds, 0.16% hits; also: % is scaled to controls: 0 for no effect and ±100 for the full control effect
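A549 ARE-Fluc cells in 5% FBS OPTI-MEM, 5000 cells/well, rested 2 h then exposed to compounds in concentration-response for 18-24 h at 37 °C. Viability by CellTiter-Fluor fluorescence (Ex 405/Em 525) after 30 min; luciferase luminescence (BugLite, 15 min, RT) read afterwards.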
Nrf2 block – Nrf2 pathway inhibition; 360,000 compounds, 2.1% hits; Potency, µM (doses to about 46 µM), for the others: top-dose activity change, negative = inhibition, usual class: inhibitors; A549 ARE-Fluc reporter, luciferase luminescence, 18-24 h; also: % is scaled to controls: 0 for no effect and ±100 for the full control effect; nearly all actives have a fitted effect of over 60% in size
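Concentration-response testing used A549 ARE_Fluc cells at 5000 cells/well. Following an 18-24 h compound incubation, viability was read by fluorescence (Ex 405/Em 525) and luciferase output by luminescence.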
ELG1 DNA repair – ELG1-dependent DNA repair inhibition. HEK293T ELG1-luciferase reporter, luminescence, 16 h; DNA damage induced by 5-fluorouridine. AID 504467. 330,000 compounds, 2.3% hits. Potency, µM (doses to about 46.1 µM), for the others: top-dose activity change, negative = inhibition, usual class: inhibitors; also: % is scaled to controls: 0 for no effect and ±100 for the full control effect; nearly all actives have a fitted effect of over 55% in size
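Overnight (16 hr) co-exposure of 2,000 cells/well to 5-fluorouridine and compound at 37 °C preceded detection. Luciferase was quantified via ONE-Glo luminescence; loss of signal denotes inhibition.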
Nrf2 ARE act – activators of Nrf2 (ARE) signaling. 410,000 compounds, 0.31% hits. AREc32 ARE-luciferase reporter (MCF7-derived line), luminescence, 24 h. AID 624171. Potency, µM (doses to about 46.1 µM), for the others: at the top dose activation, hits mostly activators; also: % of control where 0% means no effect; nearly all actives have a fitted effect of over 65% in size
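Steps: seed AREc32_Fluc cells (1000/well, 5% FBS OPTI-MEM); incubate overnight at 37 deg C; add 23 nL compound; incubate 24 hr; add Steady-Glo; hold 30 min RT; read luminescence.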
Active calls of the source: *; [ ] = another dose, or the depositor's remark. The list is not random: actives were taken first. Their share in the collection is about 3.7%. Calls follow the shape of the dose curve; as a rule, active = well fitted curve in the direction sought with a large enough effect; inconclusive = small, poorly fitted or top-dose-only effect, or another doubt; inactive = no such curve, though single readings can be large; an effect the other way counts as inactive or inconclusive. Potency is read from the fitted curve at half-maximal effect.

For CCCC(=O)NC(=S)Nc1ccc(S(=O)(=O)Nc2ccc(OCC)cc2)cc1 the results were A549 viability 18µM*, Nrf2 block 7.3µM*, ELG1 DNA repair inconclusive and Nrf2 ARE act 3%.
CC(=O)N(c1ccc(N(C(C)=O)S(=O)(=O)c2ccccc2)cc1)S(=O)(=O)c1ccccc1 was read as A549 viability 0%, Nrf2 block -18%, ELG1 DNA repair -20% and Nrf2 ARE act 0%.
For Cc1ccc(/C=C/C(=O)OCC(=O)Nc2cccnc2Cl)o1 the results were A549 viability -2%, Nrf2 block -9%, ELG1 DNA repair 4% and Nrf2 ARE act 2.8µM*.
`COC(=O)c1cnn2c(C(F)(F)F)cc(-c3ccccc3)nc12` gave A549 viability -11%, Nrf2 block 11%, ELG1 DNA repair inconclusive and Nrf2 ARE act 0%.
CC(=O)Nc1cccc(Nc2nc(-c3ccccc3F)nc3ccccc23)c1 was read as A549 viability -8%, Nrf2 block inconclusive, ELG1 DNA repair 15µM* and Nrf2 ARE act -1%.
For COc1cc(C=c2c3ccccc3n3c2cc(-c2ccccc2)[n+]3C)cc(OC)c1OC the results were A549 viability inconclusive, Nrf2 block 16µM* and Nrf2 ARE act 15%.
`Cc1nc(CS(=O)(=O)c2ccc(Cl)cc2)cc(N2CCOCC2)n1` gave A549 viability -3%, Nrf2 block 10%, ELG1 DNA repair 7% and Nrf2 ARE act 0%.
`COc1ccccc1NS(=O)(=O)c1ccc2oc(SC(C)C(=O)N3CCNC3=O)nc2c1` (stereo not given) gave A549 viability -13%, Nrf2 block inconclusive, ELG1 DNA repair 26µM* and Nrf2 ARE act 0%.
CN(C)Cc1c(C(=O)N/N=C/c2ccccc2OCc2c(F)cccc2Cl)nnn1-c1nonc1N was read as A549 viability 4%, Nrf2 block 3%, ELG1 DNA repair inconclusive and Nrf2 ARE act 0%.
`Cn1c(CCNC(=O)c2ccc(F)cc2)nc2ccccc21` gave A549 viability -7%, Nrf2 block -14%, ELG1 DNA repair -11% and Nrf2 ARE act -1%.
`COc1ccc(C)cc1NC(=O)C1CCN(S(=O)(=O)c2ccc3c(c2)CCCN3C(C)=O)CC1` gave A549 viability 3% and Nrf2 ARE act 3%.
Screening COc1ccc(Cl)cc1NC(=O)CN(C)CC(=O)Nc1cc(OC)c(OC)c(OC)c1 returned A549 viability -17%, Nrf2 block 3%, ELG1 DNA repair 18µM* and Nrf2 ARE act 1%.
For OC(c1cccnc1)c1nc(-c2ccc3c(c2)OCO3)cs1 (stereo not given) the results were Nrf2 ARE act 3%.
Cc1ccc(CN2CC(C(=O)N3CCN(S(=O)(=O)c4c(F)cccc4F)CC3)CC2=O)cc1 (stereo not given) was read as A549 viability -6%, Nrf2 block inconclusive, ELG1 DNA repair -19% and Nrf2 ARE act -1%.
For Cc1ccc(N2CC(C(=O)OCC(=O)Nc3c(C)cccc3C)CC2=O)cc1 (stereo not given) the results were Nrf2 ARE act -1%.
Screening CN(C)c1ccc(S(=O)(=O)NCC(=O)NCCC2=CCCCC2)cc1[N+](=O)[O-] returned A549 viability -8%, Nrf2 block -3%, ELG1 DNA repair 9% and Nrf2 ARE act -1%.
`O=C(C1=NN(c2ccccc2)C(=O)CC1)N1CCc2ccccc2C1` gave A549 viability 1%, Nrf2 block -4%, ELG1 DNA repair 4% and Nrf2 ARE act 1%.
Screening COc1ccc2cc(CO)c(Cl)nc2c1 returned A549 viability 10%, Nrf2 block 20%, ELG1 DNA repair -5% and Nrf2 ARE act -1%.
`CC(C)C(=O)N1CCN(c2ccccc2NC(=O)COc2ccccc2)CC1` gave A549 viability -4%, Nrf2 block 1%, ELG1 DNA repair inconclusive and Nrf2 ARE act 0%.
Screening CCC(CO)[n+]1c(C)cc(/C=C2\Sc3ccccc3N2Cc2ccccc2)cc1C (stereo not given) returned A549 viability inconclusive, Nrf2 block 15µM*, ELG1 DNA repair inconclusive and Nrf2 ARE act -1%.
`C#Cc1ccc([C@H]2C=C(C(=O)O)O[C@@H](OCCCCO)C2)cc1` gave A549 viability -4%, Nrf2 block 6% and Nrf2 ARE act 8%.
`Cc1ccccc1-c1cc(C(=O)NCc2ccc(OC(F)(F)F)cc2)n(CC2CC(c3cccnc3)=NO2)n1` (stereo not given) gave A549 viability -25%, Nrf2 block 21µM*, ELG1 DNA repair 18µM* and Nrf2 ARE act -3%.
`Cc1cc2c(NC(=O)Nc3ccc(C(C)(C)C)cc3)cccc2nn1` gave A549 viability -3%, Nrf2 block inconclusive, ELG1 DNA repair 15µM* and Nrf2 ARE act 10%.
`COc1ccc(CC(=O)Nc2ccc(-c3cn4cccc(C)c4n3)cc2)cc1OC` gave A549 viability 2%, Nrf2 block 7.3µM*, ELG1 DNA repair inconclusive and Nrf2 ARE act 7%.
For CCOC(=O)C1=C(CN(C)Cc2ccccc2)NC(=O)NC1c1ccc(OC(C)C)cc1 (stereo not given) the results were A549 viability -13%, Nrf2 block 26µM* and Nrf2 ARE act 1%.
`CCC(C)NC(=O)C1(O)c2cc(Br)ccc2NC(=O)N1c1cccc(OC)c1` (stereo not given) gave A549 viability 3%, Nrf2 block 5%, ELG1 DNA repair 5% and Nrf2 ARE act 0%.
Cc1ccc(-n2c(O)c(C=Nc3cc(C)on3)c3ccccc3c2=O)c(C)c1 was read as A549 viability inconclusive, Nrf2 block 23µM*, ELG1 DNA repair inconclusive and Nrf2 ARE act 0%[9.22 µM].
For O=C(Nc1nc(-c2cccs2)cs1)c1ccco1 the results were A549 viability 6%, Nrf2 block inconclusive, ELG1 DNA repair inconclusive and Nrf2 ARE act 13µM*.
N=c1ccn(Cc2ccc(Cl)c(Cl)c2)cc1 was read as A549 viability inconclusive, ELG1 DNA repair 4.6µM* and Nrf2 ARE act 0%.
O=[N+]([O-])c1cccnc1NCc1cccs1 was read as A549 viability -7%, Nrf2 block -13%, ELG1 DNA repair inconclusive and Nrf2 ARE act 1%.
Cc1ccc(CNC(=O)C(CC(C)C)OC(=O)c2ccco2)cc1 (stereo not given) was read as A549 viability 2%, Nrf2 block -28%, ELG1 DNA repair inconclusive and Nrf2 ARE act 2%.
For Cc1ccc(Sc2ccc(N3CCC(C(=O)Nc4ccc(C)c(F)c4)CC3)nn2)cc1 the results were A549 viability -3%, Nrf2 block 14% and Nrf2 ARE act 0%.
`COc1ccc(CCNC(=O)c2ccc(Cl)c(S(=O)(=O)N(C)c3ccccc3)c2)cc1` gave A549 viability -24%, Nrf2 block 18µM*, ELG1 DNA repair 16µM* and Nrf2 ARE act 0%.
